Where “and” joins values, the source holds several entries; their conditions need not be identical. Equal values may be shown once. The panel holds about 79,000 compounds, 15% with a hit somewhere; the sample as a whole holds those more often. Some compounds were tested as several samples or in several runs, with calls that do not always agree. Calls of active or inactive are those of the source. No stated cut-off is given here; in the data, active means growth inhibition above about 70%; inactive means the rest.
Experiments:
[1] = NCI Yeast Anticancer Drug Screen. Data for the rad52 strain (AID 147);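 further: 0% = growth of vehicle-treated control cultures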; details: S. cerevisiae rad52 mutant growth inhibition, stronger effect = higher value
Method in brief: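 Vehicle-treated cultures served as the reference for growth inhibition of compound-exposed yeast bearing a DNA repair mutation.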

[2] = NCI Yeast Anticancer Drug Screen. Data for the wt1 strain (AID 149);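 further: 0% = growth of vehicle-treated wt1 cultures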; details: S. cerevisiae wt1 strain (SPY 50644) growth inhibition, stronger effect = higher value
Method in brief: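 Growth inhibition read against vehicle controls after compound exposure of the wt1 yeast strain.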

[3] = NCI Yeast Anticancer Drug Screen. Data for the mgt1 strain (AID 153); details: S. cerevisiae mgt1 mutant growth inhibition, stronger effect = higher value
Method in brief: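 mgt1 strain exposed; growth vs vehicle control recorded as inhibition.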

[4] = NCI Yeast Anticancer Drug Screen. Data for the rad50 strain (AID 155);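 further: 0% = growth of vehicle-only cultures of the same strain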; details: S. cerevisiae rad50 strain growth inhibition, stronger effect = higher value
Method in brief: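 Readout: growth inhibition relative to vehicle-treated cultures. Compound exposure was carried out in a genetically defined yeast strain deficient in DNA damage repair.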

[5] = NCI Yeast Anticancer Drug Screen. Data for the mec2-1 strain (AID 157); details: S. cerevisiae mec2-1 strain, stronger effect = higher value
Method in brief: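 Vehicle-treated cultures served as reference for growth inhibition of compound-exposed mec2-1 yeast.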

[6] = NCI Yeast Anticancer Drug Screen. Data for the sgs1 mgt1 strain (AID 161);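 further: 0% = growth of cultures given vehicle only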; details: S. cerevisiae sgs1 mgt1 strain, stronger effect = higher value
Method in brief: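 Test agents were incubated with a DNA-repair-mutant yeast strain. Growth was then read and compared against vehicle-treated controls.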

[7] = NCI Yeast Anticancer Drug Screen. Data for the CLN2oe strain (AID 163);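 further: 0% = growth of vehicle-only control cultures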; details: S. cerevisiae CLN2oe strain, stronger effect = higher value
Method in brief: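 Inhibition relative to vehicle-treated yeast is reported. Cells: strain with genetic alteration in cell-cycle control, grown with compound.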

[8] = NCI Yeast Anticancer Drug Screen. Data for the cln2 rad14 strain (AID 165);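 further: 0% = growth equal to vehicle treated cultures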; details: S. cerevisiae cln2 rad14 strain, stronger effect = higher value
Method in brief: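 Each compound was tested on cln2 rad14 yeast. Inhibition of growth was calculated against vehicle-exposed controls.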

[9] = NCI Yeast Anticancer Drug Screen. Data for the bub3 strain (AID 167); details: S. cerevisiae bub3 mutant strain, stronger effect = higher value
Method in brief: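 Readout: yeast growth inhibition, expressed relative to vehicle-only wells. The test organism is a mutant strain from a panel with lesions in DNA repair or checkpoint genes.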

[10] = NCI Yeast Anticancer Drug Screen. Data for the wt2 strain (AID 169);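 further: 0% = growth of vehicle-treated yeast cultures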; details: S. cerevisiae wt2 strain growth inhibition, stronger effect = higher value
Method in brief: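 Inhibition of yeast growth was determined after compound treatment, normalised to controls receiving only vehicle.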

[11] = NCI Yeast Anticancer Drug Screen. Data for the mlh1 strain (AID 171);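 further: 0% = growth of vehicle-treated control cultures of the same strain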; details: S. cerevisiae mlh1 strain growth inhibition, stronger effect = higher value
Method in brief: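 Vehicle-normalised growth inhibition of a repair- or checkpoint-altered yeast strain following compound treatment.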

[12] = NCI Yeast Anticancer Drug Screen. Data for the sgs1 strain (AID 173);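 further: 0% = growth of vehicle-only control cultures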; details: S. cerevisiae sgs1 mutant, stronger effect = higher value
Method in brief: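 Screen format: yeast with repair or checkpoint alterations, compound exposure, growth read relative to vehicle.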

[13] = NCI Yeast Anticancer Drug Screen. Data for the mlh1 rad18 strain (AID 175); details: S. cerevisiae mlh1 rad18 strain growth inhibition, stronger effect = higher value
Method in brief: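 Vehicle-treated cultures served as the reference for growth inhibition in a yeast strain carrying DNA damage repair alterations exposed to each compound.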

[14] = NCI Yeast Anticancer Drug Screen. Data for the rad18 strain (AID 177); details: S. cerevisiae rad18 mutant growth inhibition, stronger effect = higher value
Method in brief: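 Test articles were incubated with altered yeast defective in DNA damage repair. Results are given as inhibition of growth versus vehicle.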

[15] = NCI Yeast Anticancer Drug Screen. Data for the rad14 strain (AID 159);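 further: 0% = growth of vehicle-treated control cultures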; details: S. cerevisiae rad14 strain growth inhibition, stronger effect = higher value
Method in brief: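 Growth inhibition vs vehicle controls; genetically altered yeast strain (DNA damage repair defect) treated with test compounds.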

[16] = at 5.0 µM (retest, dose inferred, filed as 0.5)
[17] = at 50.0 µM (retest, dose inferred, filed as 5.0)

Measured: growth inhibition

COC(C(O)CO)C(O)C(O)C(=O)NNc1ccccc1 (stereo unspecified)
inactive: [1]; at 1.2 µM 12% | [1]; at 3.7 µM 23% | [1]; at 11.0 µM 45% | [1]; at 33.0 µM 61% | [2]; at 1.2 µM 1% | [2]; at 3.7 µM 5% | [2]; at 11.0 µM 29% | [2]; at 33.0 µM 36% | [2]; at 100.0 µM 66% | [3]; at 1.2 µM -1% | [3]; at 3.7 µM 11% | [3]; at 11.0 µM 29% | [3]; at 33.0 µM 26% | [4]; at 1.2 µM 35% | [4]; at 3.7 µM 41% | [4]; [16] 9% | [4]; at 11.0 µM 68% | [5]; at 1.2 µM 0% | [5]; at 3.7 µM 4% | [5]; [16] 7% | [5]; at 11.0 µM 40% | [5]; at 33.0 µM 31% | [5]; at 50.0 µM 54.4% | [6]; [16] 15% | [7]; at 1.2 µM 8% | [7]; at 3.7 µM 7% | [7]; at 11.0 µM 57% | [7]; at 33.0 µM 62% | [8]; [16] 5% | [8]; [17] 68% | [9]; at 1.2 µM -1% | [9]; at 3.7 µM 1% | [9]; [16] 23% | [9]; at 11.0 µM 26% | [9]; at 33.0 µM 34% | [10]; at 1.2 µM -4% | [10]; at 3.7 µM 22% | [10]; at 11.0 µM 22% | [10]; at 33.0 µM 9% | [11]; at 1.2 µM 2% | [11]; at 3.7 µM 9% | [11]; at 11.0 µM 44% | [11]; at 33.0 µM 61% | [12]; at 1.2 µM -11% | [12]; at 3.7 µM 34% | [12]; at 11.0 µM 47% | [12]; at 33.0 µM 68% | [13]; [16] 28% | [14]; at 1.2 µM 17% | [14]; at 3.7 µM 49%
active: [1]; at 100.0 µM 93% | [3]; at 100.0 µM 94% | [4]; at 33.0 µM 79% | [4]; [17] 71% | [4]; at 50.0 µM 96.1% | [4]; at 100.0 µM 96% | [5]; [17] 76% | [5]; at 100.0 µM 94% | [6]; [17] 80% | [6]; at 50.0 µM 94.7% | [7]; at 100.0 µM 97% | [8]; at 50.0 µM 89% | [9]; [17] 97% | [9]; at 50.0 µM 96.1% | [9]; at 100.0 µM 93% | [10]; at 100.0 µM 86% | [11]; at 100.0 µM 97% | [12]; at 100.0 µM 97% | [13]; [17] 96% | [13]; at 50.0 µM 94.5% | [14]; at 11.0 µM 79% | [14]; at 33.0 µM 78% | [14]; at 100.0 µM 97%

Cc1cc(N(CCOS(C)(=O)=O)CCOS(C)(=O)=O)ccc1C=Nc1ccc(-c2nc(Cc3ccccc3)sc2C)cc1
97% (active) and 46% (inactive): [5]; [17]
97% (active) and 43% (inactive): [13]; [17]
active: [1]; at 11.0 µM 84% | [1]; at 33.0 µM 92% | [1]; at 100.0 µM 96% | [2]; at 33.0 µM 90% | [2]; at 100.0 µM 98% | [3]; at 33.0 µM 90% | [3]; at 100.0 µM 98% | [4]; at 11.0 µM 71% | [4]; at 33.0 µM 93% | [4]; at 100.0 µM 97% | [5]; at 11.0 µM 72% | [5]; at 33.0 µM 93% | [5]; at 100.0 µM 98% | [15]; at 11.0 µM 80% | [15]; at 33.0 µM 96% | [15]; at 100.0 µM 96% | [6]; at 50.0 µM 85.5% and 85.9% | [7]; at 33.0 µM 91% | [7]; at 100.0 µM 97% | [9]; at 33.0 µM 89% | [9]; at 100.0 µM 98% | [10]; at 33.0 µM 92% | [10]; at 100.0 µM 98% | [12]; at 33.0 µM 94% | [12]; at 100.0 µM 98% | [13]; at 50.0 µM 77% | [14]; at 3.7 µM 73% | [14]; at 11.0 µM 90% | [14]; at 33.0 µM 94% | [14]; at 100.0 µM 98%
84.2% (active) and 37% (inactive): [9]; at 50.0 µM
78% (active) and -3% (inactive): [13]; [16]
86.2% (active) and 27.1% (inactive): [8]; at 50.0 µM
inactive: [1]; at 1.2 µM 9% | [1]; at 3.7 µM 52% | [2]; at 1.2 µM -29% | [2]; at 3.7 µM -10% | [2]; at 11.0 µM 28% | [3]; at 1.2 µM -24% | [3]; at 3.7 µM 4% | [3]; at 11.0 µM 55% | [4]; at 1.2 µM 12% | [4]; at 3.7 µM 23% | [4]; [16] 44% and 1% | [4]; at 50.0 µM 52.9% | [5]; at 1.2 µM -26% | [5]; at 3.7 µM 4% | [5]; [16] 40% and -3% | [5]; at 50.0 µM 49.3% | [15]; at 1.2 µM 3% | [15]; at 3.7 µM 38% | [6]; [16] 23% and 3% | [6]; [17] -12% and 43% | [7]; at 1.2 µM 23% | [7]; at 3.7 µM 0% | [7]; at 11.0 µM 57% | [8]; [16] 29% and 0% | [8]; [17] -12% and 35% | [9]; at 1.2 µM -32% | [9]; at 3.7 µM -38% | [9]; [16] 16% and -2% | [9]; at 11.0 µM 25% | [9]; [17] -14% and 55% | [10]; at 1.2 µM -12% | [10]; at 3.7 µM 10% | [10]; at 11.0 µM 48% | [12]; at 1.2 µM 3% | [12]; at 3.7 µM 15% | [12]; at 11.0 µM 66% | [14]; at 1.2 µM 41%
95% (active) and 49% (inactive): [4]; [17]

Reference: PubChem BioAssay (NCI)
